Reference: PubChem BioAssay (Tox21)
Results filed as inconclusive are left out. Where a call stands in place of a potency, no number is given. Unmarked numbers belong to inactive results. Active and inactive are the calls of the source. The call rests on the fitted dose curve; in most records, active means well fitted cell-killing curve with a large enough effect in the repeat runs; inconclusive means weak or mixed curves, or effect the other way; inactive means flat fitted curve, though single readings scatter.

What was measured:
[1] = cAMP Responsive Elements (CRE) small molecule antagonists, cell-based qHTS assay: qHTS cell viability counter screen (AID 2060913); further: nearly all actives have a fitted effect of over 40% in size
Procedure, shortened: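 Cytotoxicity counter screen multiplexed with the CRE-bla antagonist read: HEK293T cells in DMEM with dialyzed FBS and 25 mM HEPES were treated 3 hrs under 0.25 uM final NKH477, then viability measured by CellTiter-Glo luminescence.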

[2] = cAMP Responsive Elements (CRE) small molecule agonists, cell-based qHTS assay: qHTS cell viability counter screen (AID 2060914);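 further: viability read after 3 h of compound exposure; nearly all actives have a fitted effect of over 50% in size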
Procedure, shortened: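 CRE-bla HEK293T cells in 10% dialyzed FBS medium were exposed to compounds for 3 h at 37C after 18 h plating. CellTiter-Glo was then added in the same wells, and luminescence was read after 30 min at room temperature.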

CC1=CCC(O)(C(C)C)CC1 (stereo not drawn)
Potency [1]: inactive
Potency [2]: inactive

CCn1ccnc1CC1COc2ccccc2O1 (stereo not drawn)
Potency [1]: inactive
Potency [2]: inactive

O=CC1CC1
Potency [1]: inactive
Potency [2]: inactive

C#C[C@]1(O)CC[C@H]2[C@@H]3CCC4=CC(=O)CC[C@@H]4[C@H]3CC[C@@]21C
Potency [1]: inactive
Potency [2]: inactive

NC(N)=Nc1nc(CSCC/C(N)=N/S(N)(=O)=O)cs1
Potency [1]: inactive
Potency [2]: inactive

CCCOc1ccc(C(=O)OCCN(CC)CC)cc1N
Potency [1]: inactive
Potency [2]: inactive

CC(C)(c1ccc(Oc2ccc3c(c2)C(=O)OC3=O)cc1)c1ccc(Oc2ccc3c(c2)C(=O)OC3=O)cc1
Potency [1]: inactive
Potency [2]: inactive

CN(C)c1ccc2nc3ccc(=[N+](C)C)cc-3sc2c1
Potency [1]: inactive
Potency [2]: inactive

CCOC(=O)/C=C\C(=O)OCC
Potency [1]: inactive
Potency [2]: inactive

O=C1CCCCCCCCCCCN1
Potency [1]: inactive
Potency [2]: inactive

CN(C)CCCNCCCN(C)C
Potency [1]: inactive
Potency [2]: inactive

CCCCCCC(O)CCOC(C)=O (stereo not drawn)
Potency [1]: inactive
Potency [2]: inactive

COC(=O)[C@@H]1[C@H]2C[C@H]3c4[nH]c5ccccc5c4CCN3C[C@@H]2CC[C@@H]1O
Potency [1]: inactive
Potency [2]: inactive

CC(C)COC(=O)c1ccccc1O
Potency [1]: inactive
Potency [2]: inactive

O=S1(=O)CC=CC1
Potency [1]: inactive
Potency [2]: inactive

CC1CCC2CC1C2(C)C (stereo not drawn)
Potency [1]: inactive
Potency [2]: inactive

CC(COC(C)(C)C)OCCCO (stereo not drawn)
Potency [1]: inactive
Potency [2]: inactive

N[C@@H](Cc1c[nH]c2ccc(O)cc12)C(=O)O
Potency [1]: inactive
Potency [2]: inactive

C/C(=C1\CCOC(=O)S1)N(C=O)Cc1cnc(C)nc1N
Potency [1]: inactive
Potency [2]: inactive

CCC(=O)OCCC(C)CCC=C(C)C (stereo not drawn)
Potency [1]: inactive
Potency [2]: inactive

c1ccc(Oc2ccccc2)cc1
Potency [1]: inactive
Potency [2]: inactive

NCC1CCCC(CN)C1 (stereo not drawn)
Potency [1]: inactive
Potency [2]: inactive

COc1cc(Cc2cnc(N)nc2N)cc(OC)c1OC
Potency [1]: inactive
Potency [2]: inactive

O=C(OCCCCCCOC(=O)c1ccccc1)c1ccccc1
Potency [1]: inactive
Potency [2]: inactive

NC(=O)c1cccnc1
Potency [1]: inactive
Potency [2]: inactive

Cc1ncsc1CCO
Potency [1]: inactive
Potency [2]: inactive

C[N+](C)(C)CCOC(=O)CCC(=O)OCC[N+](C)(C)C
Potency [1]: inactive
Potency [2]: inactive

Cc1cc(=O)[nH]c(C(C)C)n1
Potency [1]: inactive
Potency [2]: inactive

Nc1cc(C(F)(F)F)ccc1S
Potency [1]: inactive
Potency [2]: inactive

COC(=O)CC(C)CCC=C(C)C (stereo not drawn)
Potency [1]: inactive
Potency [2]: inactive

CCC(Cl)CC(Cl)C(Cl)C(Cl)C(Cl)C(C)Cl (stereo not drawn)
viability change, negative = cytotoxic [1]: -10.4% [at 18.9 µM]
activity change, negative = cytotoxicity [2]: -0.221% [at 18.9 µM]

NC1CCCCC1
Potency [1]: inactive
Potency [2]: inactive

CCC1=C[C@@H]2CN(C1)Cc1c([nH]c3ccccc13)[C@@](C(=O)OC)(c1cc3c(cc1OC)N(C)[C@H]1[C@@](O)(C(=O)OC)[C@H](OC(C)=O)[C@]4(CC)C=CCN5CC[C@]31[C@@H]54)C2
Potency [1]: inactive
Potency [2]: inactive

NC(=O)NS(=O)(=O)c1ccc(N)cc1
Potency [1]: inactive
Potency [2]: inactive

CC(=O)NO
Potency [1]: inactive
Potency [2]: inactive

CN(C)C(=O)NC1(c2ccccc2)CCN(CC[C@@]2(c3ccc(F)c(F)c3)CN(C(=O)c3ccccc3)CCO2)CC1
Potency [1]: inactive
Potency [2]: inactive

Cc1ccccn1
Potency [1]: inactive
Potency [2]: inactive

OC[C@H]1O[C@H](O[C@H]2O[C@H](CO)[C@@H](O)[C@H](O)[C@H]2O)[C@H](O)[C@@H](O)[C@@H]1O
Potency [1]: inactive
Potency [2]: inactive

c1cc[nH]c1
Potency [1]: inactive
Potency [2]: inactive

CCCCCCCCCCCCCCCCCCO
Potency [1]: inactive
Potency [2]: inactive

Cc1cccc2n[nH]nc12
Potency [1]: inactive
Potency [2]: inactive

COc1ccc(C)cc1
Potency [1]: inactive
Potency [2]: inactive

C=C[C@H]1CN2CC[C@H]1C[C@@H]2[C@@H](O)c1ccnc2ccc(OC)cc12
Potency [1]: inactive
Potency [2]: inactive

CC1(C)O[C@@H]2C[C@H]3[C@@H]4C[C@H](F)C5=CC(=O)C=C[C@]5(C)[C@H]4[C@@H](O)C[C@]3(C)[C@]2(C(=O)CO)O1
Potency [1]: inactive
Potency [2]: inactive

Cc1ccc(C(=O)Nc2ccc(S(=O)(=O)O)c3cc(S(=O)(=O)O)cc(S(=O)(=O)O)c23)cc1NC(=O)c1cccc(NC(=O)Nc2cccc(C(=O)Nc3cc(C(=O)Nc4ccc(S(=O)(=O)O)c5cc(S(=O)(=O)O)cc(S(=O)(=O)O)c45)ccc3C)c2)c1
Potency [1]: inactive
Potency [2]: inactive

CCNC(=O)NCc1cccc(Cl)c1
Potency [1]: inactive
Potency [2]: inactive

O=C(O)c1ccc[n+]([O-])c1
Potency [1]: inactive
Potency [2]: inactive

C/C(=C\C(C)CC(C)CC(C)C)C1CC(=O)OC1=O (stereo not drawn)
Potency [1]: inactive
Potency [2]: inactive

CCCCOC(=O)CO
Potency [1]: inactive
Potency [2]: inactive
